High-throughput results: PubChem, ICCB-Longwood Screening Facility, Harvard Medical School
Sa growth 42C: S. aureus growth inhibition at 42 and 30 °C, primary screen, LtaS inhibitor project, RN4220, two temperatures. relative growth, % (test concentration not listed). OD600, 20 h, 42 °C; active compounds read low. AID 720641, 2013. hit rate 0.53% among 170,000;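 active = relative growth at most 50% at the other temperature and 20+ points below 30 °C, or under 10% at both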
S aureus helic: inhibitors of S. aureus replicative helicase, primary screen, biochemical, fluorescence unwinding readout; replicative DNA helicase (DnaC/DnaB), Staphylococcus aureus; purified S. aureus helicase, fluorescence unwinding assay; inhibition, % (test concentration not listed); hit rate 0.05% among 120,000; in the data active = inhibition above about 25%, passing the limit was not always enough;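 also: 0% = mean of negative control wells and 100% = mean of positive control wells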
* = called active by the depositor; . = not tested or not shown; ! = repeats disagree. This excerpt belongs to a sample that is enriched for hits.

SMILES	Sa growth 42C	S aureus helic
O=C(NC(c1cccs1)c1ccc2cccnc2c1O)C1CCCCC1 (stereo not drawn)	105	16
Cc1cc2nc(N)nc(N)n2n1	99	22
O=C(Nc1ccccc1)Nc1ccc(OC(F)F)cc1	92	-17
N#C/C(=C\c1ccc(C(F)(F)F)cc1)c1cccs1	99	.
c1ccc(-c2ccc3ccccc3n2)nc1	63	-5
CCOC(=O)C(C#N)c1c(F)c(F)c(Br)c(F)c1F (stereo not drawn)	-1.0*	-4
COC(=O)c1cc(C(O)(C(F)(F)F)C(F)(F)F)c(N)s1	106	4
COc1ccc(/C=C(\C#N)c2cccs2)cc1	47*	-12
CN(Cc1ccccc1)S(=O)(=O)c1ccc(C(=O)Nc2nnc(-c3ccco3)o2)cc1	83	4
CCOC(=O)c1sc2ncn(C(C)C(=O)OCc3ccccc3)c(=O)c2c1C (stereo not drawn)	104	0
Cc1ccc(C(=O)CC(=O)c2ccccc2O)cc1	0.8*	2
Fc1ccc(Nc2nc3nonc3nc2Nc2ccccc2F)cc1	-0.6*	17
COc1cc(OC)cc(-c2nnc(NC(=O)c3ccc(S(=O)(=O)N(C)c4ccccc4)cc3)o2)c1	-0.1*	4
CCCCN(Cc1cc2cc(OC)ccc2[nH]c1=O)S(C)(=O)=O	101	-2
Cc1nc2c(C(=O)NCc3ccccc3Cl)c[nH]n2c(=O)c1Cc1cccc(Cl)c1	0.6*	.
CCN(CC)c1ccc2c(c1)CCCN2	4.2*	8
CC1(C)NNC(=S)NC1=O	92	3
CO/N=C(/C(=O)NC1C(=O)N2C(C(=O)O)=C(COC(N)=O)CSC12)c1ccco1 (stereo not drawn)	-1.0*	.
CCOC(=O)C(C#N)c1ccccn1 (stereo not drawn)	107	.
O=C(Nc1nnc(-c2ccccc2)o1)c1ccccc1	0.0*	15
COc1cc(OC)cc(-c2nnc(NC(=O)c3ccc(S(=O)(=O)N4COCC4(C)C)cc3)o2)c1	1.0*	9
c1ccc(CNc2nnnn2-c2ccccc2)cc1	106	3
O=C(Nc1nnc(-c2cccs2)o1)c1ccccc1	.	-19
CCS(=O)(=O)c1nnnn1-c1ccccc1S(C)(=O)=O	89	3
CCOc1ccc(-c2cc(CCCC(=O)Nc3ccc(F)cc3F)no2)cc1	76	13
SMILES	Sa growth 42C	S aureus helic
Cc1cc(C)[n+](CC(O)CCl)n1CC(O)CCl (stereo not drawn)	106	2
O=C(CSc1nnc(COc2ccccc2Cl)o1)NC(=O)c1ccccc1	106	18
O=c1[nH]c2nonc2nc1Nc1ccccc1F	29	2
O=C(O)Cc1coc(-c2ccc(F)cc2)n1	78	-19
CC(=O)N1CCN(c2ccc(Oc3ccnc4cc(Cl)ccc34)cc2)CC1	93	5
CN(C1CCCCC1)S(=O)(=O)c1ccc(C(=O)Nc2nnc(-c3cccnc3)o2)cc1	2.3*	8
COC(=O)c1nc2ccccc2n1Cc1ccc(C)cc1	45*	-12
CCOC(=O)Cc1csc(NC(=S)NC(=O)c2ccco2)n1	69	10
O=C(Nc1nnc(-c2ccc(Cl)cc2)o1)C1CC1	2.6*	6
O=C(CC(=O)c1ccccc1O)c1ccc(Cl)cc1	1.1*	-2
CN(C1CCCCC1)S(=O)(=O)c1ccc(C(=O)Nc2ccccc2)cc1	.	13
COc1ccc(C(CC#N)C2CCOC(C)(C)C2)cc1 (stereo not drawn)	102	-17
CCOC(=O)Oc1cc2oc(=O)sc2cc1Cl	4.9*	32
O=C(COc1ccccc1)Nc1c(-c2ccc(F)cc2)nc2ccccn12	.	13
COc1ccc(C(=O)CC(=O)c2ccccc2O)cc1	87	16
O=C(Nc1ncc(Cc2ccccc2Cl)s1)c1ccco1	.	-8
CC(=O)NCCCc1nc2ccccc2[nH]1	.	2
CCn1nc(C)cc1C(=O)n1nc(C)c(Sc2nccn2C)c1C	89	23
COc1ccc(-c2nnc(NC(=O)C3CC3)o2)cc1	78	1
N#CSc1cnc(NC2CCCCC2)s1	5.0*	-2
O=C(Nc1ccc(C(F)(F)F)cc1)N1CCC(C(F)(F)F)CC1	100.2	.
CCCCc1oc2ccccc2c1C(=O)c1ccc(O)cc1	32	4
CCNc1nc(SCC(=O)NC(=O)NCc2ccccc2)nc2sc3c(c12)CCN(C)C3	83	.
COC(=O)c1ccc2c(=O)[nH]c(COC(=O)/C=C/c3ccc(S(=O)(=O)NCc4ccco4)cc3)nc2c1	69	-4
NNc1nc(NN)nc(Nc2cccc(C(F)(F)F)c2)n1	77	9
SMILES	Sa growth 42C	S aureus helic
O=C(Nc1nnc(C2=COCCO2)o1)c1ccc(Cl)cc1	3.7*	22
CC(C)NC(=O)C1c2ccccc2C(=O)N(C)C1c1cccs1 (stereo not drawn)	90	-24
Cc1ccc2nc(Sc3cccc(Cl)c3)[nH]c2c1	83	8
CC(=O)NCc1nc2ccccc2n1C	.	-17
O=C(O)CSc1nnc(NC2CCCCC2)s1	77	5
CCOC(=O)C1=C(O)CSC1=NC(=O)c1ccc(OC)cc1	72	-24
O=C(Nc1nnc(C2=COCCO2)o1)c1cccc2ccccc12	92	7
Cc1nn(-c2ccccc2)c2c1nc(CCC(=O)NCC1CCCO1)c(=O)n2C (stereo not drawn)	101	5
CCN1CCOC(=O)C1CC(=O)Nc1ccccc1C(F)(F)F (stereo not drawn)	30.2*	.
O=C(O)c1cc(C2CC2)[nH]n1	107	-1
c1ccc(-c2cccc(-c3ccccn3)n2)nc1	2.4*	12
CCS(=O)(=O)c1nnnn1-c1ccccc1	0.1*	-3
CCOC(=O)N=c1oc2cc(Cl)c(Cl)cc2o1	57	12
Cc1ccc(/C=C2\CCCC(CN(C)C)C2=O)cc1 (stereo not drawn)	-0.2*	.
CCCCN1C(=O)C(O)(c2c(C)nn(CCC#N)c2N)c2ccccc21 (stereo not drawn)	101	4
CC(=O)Nc1ccc2nc(NC(=O)c3cc4ccccc4o3)sc2c1	94	7
CC1SC(=N)N(c2ncc(Cc3ccccc3Cl)s2)C1=O (stereo not drawn)	-1.0*	1
O=C(COC(=O)c1cc(-c2ccc(F)cc2)nc2ccccc12)Nc1ccccc1F	103	-1
O=S(=O)(Cc1ccccc1)c1nnnn1-c1ccccc1	-0.2*	5
Cc1conc1NC(c1cccs1)c1ccc2cccnc2c1O (stereo not drawn)	3.1*	11
CCOc1cccc(OCC)c2c(C)[n+](C)c(C)c1-2	123.3	58.0*
Fc1ccc(Nc2nc3nonc3nc2Nc2cccc(C(F)(F)F)c2)cc1	-1.0*	.
COc1ccc(NC2CC(C)Nc3ccc(OC)cc32)cc1 (stereo not drawn)	105	-3
O=S(=O)(c1ccc2c(c1)CCCN2)N1CCCCC1	101	-12
O=C(COc1ncnc2c1cnn2-c1ccccc1)c1ccc(Cl)s1	102	-18
COc1ccc(-c2nnc(NC(=O)c3ccc(S(=O)(=O)N4CCCc5ccccc54)cc3)o2)cc1	92	5
COc1cccc(N2CC(=O)N(/N=C/c3ccc(Cl)cc3)CC2=O)c1	86	10
CN(Cc1coc(-c2ccccc2)n1)Cc1coc(-c2ccccc2)n1	-1.3*	-23
CC(C)(C)c1cc(NC(=O)c2ccc3c(c2)S(=O)(=O)c2ccccc2C3=O)on1	82	0
